Screening results (PubChem BioAssay)
Most compounds without a hit are left out; they make up all but 2.3% or so of the library.
M1 ag: human M1 muscarinic receptor agonists, primary screen, Fluo-8 calcium fluorescence, CHO-K1 cells, HTS; CHO-K1 hM1, agonist mode; 0% DMSO, 100% acetylcholine EC100; activation, % at 3 µM; 0.33% of 360,000 active;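 active means activation above the run's mean compound activation plus 3 SD, cut at about 16% in these data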;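 further: peak over basal fluorescence ratio within a 140 s kinetic read after compound addition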
Target sequence (P11229 whole entry, looked up): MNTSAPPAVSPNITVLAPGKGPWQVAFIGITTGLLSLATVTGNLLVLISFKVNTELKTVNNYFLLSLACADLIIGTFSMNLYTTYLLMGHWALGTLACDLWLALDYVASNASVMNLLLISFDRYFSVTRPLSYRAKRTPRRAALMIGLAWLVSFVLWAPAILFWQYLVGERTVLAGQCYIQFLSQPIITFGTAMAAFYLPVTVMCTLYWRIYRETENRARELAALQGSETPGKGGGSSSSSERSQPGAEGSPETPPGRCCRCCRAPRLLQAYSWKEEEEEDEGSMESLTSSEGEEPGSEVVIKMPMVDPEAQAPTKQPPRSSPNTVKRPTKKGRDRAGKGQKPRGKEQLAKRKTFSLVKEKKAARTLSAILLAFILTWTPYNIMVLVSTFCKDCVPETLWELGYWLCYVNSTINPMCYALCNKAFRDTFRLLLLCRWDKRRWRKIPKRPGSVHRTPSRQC
CHO-K1 Ca ag: counter-screen for M1 agonists: effect in parental CHO-K1 cells; Fluo-8 calcium fluorescence; scaled to maximal ATP response, vehicle zero; activation, % at 3 µM; AID 602248, 2012; 0.48% of 360,000 active; in the data active means activation above about 15%;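 further: untransfected CHO-K1 host cells lacking M1 receptor as counterscreen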
M1 PAM parental: nonselective calcium activators in parental CHO-K1 cells, primary screen, counter-screen for M1 PAM project, cell-based, Fluo-8 calcium fluorescence, full deck, 1536-well | 0.02% of 360,000 active | ATP EC20; 0% at ATP EC20, 100% at ATP max | AID 602247, 2012 | activation, % at 3 µM;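 active means activation above the run cutoff, the mean activation of all test compounds plus 3 SD, cut at about 40% in these data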;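 further: peak over basal fluorescence ratio in a 140 s read after ATP addition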
CHO-K1 Ca antag: counter-screen for M1 antagonists: effect in parental CHO-K1 cells; ATP-induced calcium, Fluo-8 fluorescence; inhibition, % at 3 µM; 0.6% of 360,000 active;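 active means inhibition above a per-plate cutoff, the plate's mean sample inhibition plus 3 SD, cut at about 24% in these data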
CHRM1 PAM: human M1 muscarinic receptor positive allosteric modulators, primary screen, CHO-K1 cells, Fluo-8 calcium fluorescence, 1536-well; CHO-K1 hM1, ACh EC20; 0% = ACh EC20, 100% = maximal ACh; activation, % at 3 µM; 0.088% of 360,000 active; AID 588819, 2011; in the data active means activation above about 19%, passing the limit was not always enough
M1 antag: human M1 muscarinic receptor antagonists, primary screen, CHO-K1 cells, Fluo-8 calcium fluorescence, 1536-well; Muscarinic acetylcholine receptor M1 (Homo sapiens), P11229; CHO-K1 hM1, ACh EC80 antagonist; inhibition, % at 3 µM; 1.3% of 360,000 active; AID 588852, 2011;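 active means percent inhibition above its own plate's cutoff, namely the mean of that plate's compound wells plus 3 SD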;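 further: peak over basal fluorescence ratio during 140 s after agonist addition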
Large screens that a line does not name were inactive.

Cc1c(CCOC(=O)C23CC4CC(CC(C4)C2)C3)sc[n+]1Cc1ccccc1	M1 antag 64.3
COC(=O)C1=NN(C(=O)c2cccc(Br)c2)C(O)(c2ccc(Cl)cc2)C1 (stereo not drawn)	M1 ag 41.6
Cc1ccc(S(=O)(=O)N2CCC(C(=O)OCCOc3ccccc3)CC2)cc1C	M1 antag 19
O=C(Nc1ccccc1)Nc1cc(OCC(F)(F)F)cc(OCC(F)(F)F)c1	CHO-K1 Ca antag 32, M1 antag 25
CSc1nc2c(c(=O)[nH]1)C(c1ccc(F)cc1)CC(=O)N2 (stereo not drawn)	none
Cc1c(CCOC(=O)c2cc([N+](=O)[O-])cc([N+](=O)[O-])c2)sc[n+]1CC(=O)c1ccc(Br)cc1	M1 antag 80.3
CCN(Cc1ccccc1)C(=O)CN1C(=O)COc2ccc(S(=O)(=O)N3CCCCCC3)cc21	none
CCN(CC)c1ccc2c(c1)OC(N)=C(C#N)C2c1cccnc1 (stereo not drawn)	M1 ag 22, CHO-K1 Ca ag 17
C/C(=C/c1ccccc1)C(=O)N1CCN(c2ccc(F)cc2)CC1	CHO-K1 Ca ag 16
CCN(CC)CCC12CC(C)OC1=Nc1ccccc1NC2=O (stereo not drawn)	none
CN(C)Cc1ccccc1Cc1ccccc1	none
Cc1ccc2nc(Nc3ccccc3)c(/C=N/O)c(=O)n2c1	CHO-K1 Ca antag 26.3
CC(NCC(O)COc1ccc(Br)cc1)c1ccccc1 (stereo not drawn)	M1 antag 75
CC1CCN(C(=O)N2c3ccccc3Sc3ccccc32)CC1	none
COc1ccc(C(CNC(=O)c2cc(S(=O)(=O)NCc3ccccc3)ccc2C)N2CCOCC2)cc1 (stereo not drawn)	CHO-K1 Ca antag 28
Cc1cc(/C=N/n2cnnc2)c(C)n1-c1ccc(OCc2ccccc2F)cc1	M1 antag 45
Cc1ccccc1OC(C)C(=O)Nc1ccc(S(=O)(=O)N2CCCC2)cc1 (stereo not drawn)	M1 antag 88.5
COc1ccccc1C=NN=C(NN=Cc1ccccc1OC)NN=Cc1ccccc1OC	none
O=C(Nc1ccc(F)c(Cl)c1)c1cc(C2CCCCN2C(=O)c2ccc3c(c2)CCO3)on1 (stereo not drawn)	none
CCC(=O)Nc1nnc(Cc2ccccc2)s1	none
O=C(O)c1ccc(CSc2nc3ccccc3c(=O)n2-c2ccccc2)cc1	none
O=C(Nc1ccc(Nc2ccccc2)cc1)Nc1ccccc1Cl	none
Cn1ccnc1C1CCCCN1Cc1nc(-c2ccc(Cl)cc2)no1 (stereo not drawn)	M1 antag 32
C[C@@H](CN1C2=NC[C@H](Cc3ccccc3)N2C[C@H]1Cc1ccc(O)cc1)NC(=O)CCC1CCCCC1	M1 antag 40.0
COc1ccc(NC(=O)c2cccc(S(=O)(=O)Nc3ccc(Br)cc3)c2)cn1	CHO-K1 Ca ag 15.9
Cc1cn(CC(=O)NCCc2ccccn2)c(=O)[nH]c1=O	none
Cc1ccc(OCCN2CCN(c3ncnc4sc(C)c(C)c34)CC2)cc1	M1 antag 17.3
CCOC(=O)N1CCC(NCCNC(=O)c2ccc(Cl)cc2)CC1	M1 ag 21.6
OC(CCN1CCCCC1)(c1ccccc1)c1ccccc1	M1 antag 99
CC(C)(C)NC(=S)NC1CC1	none
CCOC1=C2CN(S(=O)(=O)c3ccc(C)cc3)[C@@H](c3cccs3)C[C@H]2[C@H]2C(=O)N(c3ccccc3)C(=O)[C@H]2C1	CHO-K1 Ca antag 27
Cc1cc(NC(=O)c2cnn3c(C(F)(F)F)cc(-c4ccccc4)nc23)no1	M1 antag 33
Cc1ccccc1OCC(=O)Nc1ccccc1N1CCC(C)CC1	none
C=CCN1C(=O)/C(=C/C=C2/N(CC)c3ccc(S(=O)(=O)N(C)C)cc3N2CC)SC1=S	M1 ag 17.4
